In all, about 320,000 compounds went through this assay and about 22,000 (6.9%) were called active. Roughly 27% stayed inconclusive and do not appear here. The list comes from a sample in which actives are over-represented; it also holds similar structures and randomly drawn compounds. Entries that show only a call come without a potency. Values without a mark were called inactive. The call rests on the fitted dose curve; in most records, active means well fitted inhibition curve with a large enough effect; inconclusive means small, poorly fitted or top-dose-only effect, or another doubt; inactive means no such curve, though single readings can be large or run the other way.
Experiment: Primary qHTS for delayed death inhibitors of the malarial parasite plastid, 96 hour incubation
Details: P. falciparum luciferase reporter growth; series mostly up to 28.7 µM
Outline: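 Cell-based qHTS: luciferase-tagged P. falciparum in erythrocytes (2% hematocrit, 0.05% parasitemia final) incubated with compounds for 96 hours, 37 C, 5% CO2; luciferase detection reagent then added and luminescence measured.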
Potency means the concentration at half of the fitted maximal effect.

Structure (SMILES) | Potency | activity change, negative = inhibition
CCN(C(=O)COc1ccc(C(=O)c2ccccc2)cc1)c1ccccc1 | 11.7 µM (active) | –
CCC(C)n1[nH]c(=O)c2c(C)cc(C)nc21 (centres undefined) | inactive | –
CCO[C@H]1OC(C(=O)N2CCCCCCC2)=C[C@@H](c2ccc(C(F)(F)F)cc2)[C@@H]1CCCO | 3.29 µM (active) | –
CSc1ccc(CNCCN2CCOCC2)cc1 | inactive | –
CCOC(=O)Nc1ccc(NC(=O)OCC)cc1 | inactive | –
CCOC(=O)N1CCN(C(=O)c2ccc(CN(c3ccc(C)c(C)c3)S(C)(=O)=O)cc2)CC1 | inactive | –
COc1cc2c(C(=O)O)c(C)n(C)c2c2ccccc12 | inactive | –
CCN(CC)C(=O)C1CCC(C)(C(=O)O)C1(C)C (centres undefined) | inactive | –
O=C(CSc1cccc[n+]1[O-])c1ccc(-c2ccccc2)cc1 | 8.28 µM (active) | –
COc1ccccc1N=C1SCCCN1C | inactive | –
O=C1CCC(=O)N(c2ccccc2)N1 | inactive | –
O=C(/C=C/c1ccc(Cl)c([N+](=O)[O-])c1)c1ccc(O)cc1 | 9.28 µM (active) | –
Cc1nc(NC(=O)c2cccc(Cl)c2)sc1-c1csc(Nc2cccc(Cl)c2)n1 | 9.28 µM (active) | –
C/C=C/c1ccc(OCCCCN2CCC(C)CC2)c(OC)c1 | 5.22 µM (active) | –
O=C1[C@@H]2C(Cc3ccc(O)cc3)NC3(C(=O)Nc4ccc(F)cc43)[C@@H]2C(=O)N1c1ccc(F)cc1 (some centres undefined) | – | -3.79% [at 5.75 µM]
COc1ccc(CNc2cc(C)cc(C)c2)cc1OC | inactive | –
O=C(CC1N=C2c3ccccc3N=C(SCc3ccccc3Cl)N2C1=O)NCc1ccco1 (centres undefined) | inactive | –
O=c1[nH]c(SCc2cccc(F)c2)nc2ccccc12 | inactive | –
O=C(CCN1CCN(C/C=C/c2ccccc2)CC1)Nc1ccccc1Cl | inactive | –
Cc1ccc2c(c1)N(CC(=O)N1CCCC(C)C1)C(=O)CO2 (centres undefined) | inactive | –
COc1ccc(S(=O)(=O)N2CCN(C(=O)c3cccs3)CC2)cc1OC | inactive | –
CC(=O)Nc1ccc(-c2csc(NC(=O)Nc3ccccc3)n2)cc1 | inactive | –
Cc1noc(/C=C/c2ccco2)c1S(=O)(=O)N1CCC(C(=O)N2CCc3ccccc32)CC1 | inactive | –

Structure (SMILES) | Potency | activity change, negative = inhibition
Cc1cc(S(=O)(=O)c2cc3ccc(O)c(C)c3oc2=O)ccc1F | inactive | –
Cc1cccc(Cn2c(SCCO)nc3c2c(=O)n(C)c(=O)n3C)c1 | inactive | –
COc1ccccc1CNS(=O)(=O)c1ccc(C)cc1 | inactive | –
COCc1c(C(=O)OCC(=O)Nc2ccc(OC(F)F)cc2)oc2ccccc12 | inactive | –
CCn1nc(C)cc1C(=O)N1CCCC(C(=O)c2cccc(OC)c2)C1 (centres undefined) | inactive | –
C=CCSc1ccc(S(=O)(=O)N2CCN(C)CC2)cn1 | inactive | –
CC(=O)Nc1ccc(NC(=O)CC2CCCC2)cc1 | inactive | –
[O-][N+]12CCCCC1CCCC2CO (centres undefined) | inactive | –
CCN(CC(=O)NCc1ccco1)S(=O)(=O)c1ccc(F)cc1 | inactive | –
CCC1(CC)Cc2ccccc2-c2nc(CCl)[nH]c(=O)c21 | inactive | –
Cc1ccc(C(=O)NNC(=O)C(C)Oc2ccc3ccccc3c2)o1 (centres undefined) | inactive | –
COc1ccc(S(=O)(=O)NNC(=O)Nc2ccc(C)cc2)c(OC)c1 | inactive | –
CSc1ccccc1NC(=O)c1ccc2c(c1)CCN2S(C)(=O)=O | inactive | –
CCOCCCNC(=S)Nc1ccc2nc(N3CCN(CC)CC3)cc(C)c2c1 | inactive | –
Cc1cc(C(=O)NC2CCN(Cc3ccccc3)CC2)n[nH]1 | inactive | –
CC(C)CN(C(=O)CSc1nncn1C)C1CCS(=O)(=O)C1 (centres undefined) | inactive | –
O=C1CCC(=O)N(O)CCCCCNC(=O)CCC(=O)N(O)CCCCCNC(=O)CCC(=O)N(O)CCCCCN1 | 10.4 µM (active) | –
COC(=O)COc1ccc2c(=O)c(Oc3ccccc3Br)coc2c1 | inactive | –
O=C(c1n[nH]c2c1CCC2)N1CCCC(Nc2cccc(F)c2)C1 (centres undefined) | inactive | –
CCCCCn1c(=O)[nH]c2cc(C(=O)NCCCN3CCCCC3C)ccc2c1=O (centres undefined) | inactive | –
COc1ccc(/C=N/OCc2ccccc2C#N)c(OC)c1 | inactive | –
COc1ccc(N2CCN(Cc3cc(=O)oc4ccc5ccccc5c34)CC2)cc1 | inactive | –
Cc1coc2c(O)cc3c(c12)OC1(N2CCCCC2)C(=O)NCCCC31 (centres undefined) | 9.28 µM (active) | –

Structure (SMILES) | Potency | activity change, negative = inhibition
C/C(=N\NC(=O)c1ccoc1C)c1ccccc1O | inactive | –
CCn1c(CC(=O)Nc2ccccc2)nnc1SCC(=O)N1CCOCC1 | inactive | –
COc1ccc(C(=O)NCC(=O)N/N=C/c2ccc([N+](=O)[O-])s2)cc1OC | inactive | –
COc1cc(C(=O)N[C@@H](C)C(=O)NCc2ccco2)cc(OC)c1OC | inactive | –
COC(=O)CC1=NN(c2nc(C)cc(C)n2)C(=O)C1 | inactive | –
COc1ccc(NC(=O)C2CCC(CNc3c(N4CCCCC4)c(=O)c3=O)CC2)c(OC)c1 (centres undefined) | inactive | –
Cc1cccc(C)c1OC(=O)CSc1nnc(-c2ccccc2)o1 | inactive | –
Cn1nc(C(F)(F)F)cc1-c1ccc(/C=C(\C#N)C(=O)c2cccc(C(F)(F)F)c2)s1 | inactive | –
Cc1ccccc1NC(=O)c1cc(S(=O)(=O)Nc2cccc(C(=O)O)c2)ccc1Cl | inactive | –
CCOC(=O)c1c(NC(=O)CN2C(=O)NC3(CCC(C)CC3)C2=O)sc(C)c1CC (centres undefined) | inactive | –
O=C(NCc1ccco1)/C(=C\c1cccc([N+](=O)[O-])c1)NC(=O)c1ccco1 | inactive | –
CC(CC(=O)Nc1cc(C(F)(F)F)ccc1Cl)c1ccccc1 (centres undefined) | inactive | –
COc1ccc(NC(=S)N2CCC(NC(=O)c3cccc(F)c3)CC2)cc1 | inactive | –
O=C(CS(=O)(=O)c1cn(Cc2ccc(Cl)cc2)c2ccccc12)N1CCOCC1 | 8.28 µM (active) | –
CCc1nnc(NC(=O)/C=C/c2ccc(C)o2)s1 | 10.4 µM (active) | –
O=C(CCn1c(=S)[nH]c2cc3c(cc2c1=O)OCO3)NCc1ccc(Cl)cc1 | 11.7 µM (active) | –
Cc1cc(C)cc(NC(=O)N2CCCCCCC2)c1 | inactive | –
Cc1ccc2c(c1)N(CC(=O)N1CCC(O)CC1)C(=O)CO2 | inactive | –
O=C(NCCCc1ccccc1)C1CCC(CNc2c(N3CCCCC3)c(=O)c2=O)CC1 (centres undefined) | inactive | –
CCOC(=O)c1nnn(-c2nonc2-n2cccc2)c1CN1CCC(C(=O)OCC)CC1 | 0.928 µM (active) | –
CC1CC(C)CN(C(=O)COC(=O)c2ccc3ncsc3c2)C1 (centres undefined) | inactive | –
O=C(Cc1ccccc1)N1N=C(c2ccncc2)CC1(O)C(F)(F)F (centres undefined) | 13.1 µM (active) | –
COc1ccc(CCNC(=O)CN2C(=O)COc3ccc(S(=O)(=O)N4CCCC4)cc32)cc1OC | inactive | –

Reference: PubChem BioAssay AID504834 (National Center for Advancing Translational Sciences (NCATS), 2011)
